Assay results taken from ChEMBL document CHEMBL1157539, “Thousands of chemical starting points for antimalarial lead identification” (Nature, 2010).
“And” between values parts separate entries of the source, which are not always exact repeats. Equal entries are not always repeated.

Experiments:
Type in all cases: functional
Plasmodium falciparum [1] = assay: GSK_TCMDC: Inhibition of Plasmodium falciparum 3D7 in whole red blood cells, using parasite LDH activity as an index of growth. Test compounds present at 2uM
Plasmodium falciparum [2] = assay: GSK_TCMDC: Inhibition of Plasmodium falciparum Dd2 in whole red blood cells, using parasite LDH activity as an index of growth. Test compounds present at 2uM
HepG2 = assay: GSK_TCMDC: Percent inhibition of human HepG2 cell line. Test compounds present at 10uM.

Row | SMILES | Inhibition (Plasmodium falciparum [1]) | Inhibition (Plasmodium falciparum [2]) | Inhibition (HepG2)
1 | COc1ccc(-c2cccc(NC(=O)c3cccc(Cl)c3)c2)cc1CN1CCN(C)CC1.O=C(O)C(F)(F)F | 100% | 48% | 27%
2 | O=C(Nc1ccccc1)N1CCC(CN2CCOC(c3ccccc3)(c3ccccc3)C2)CC1 | 96% | 98% | 10%
3 | COc1ccccc1Cn1ccnc1SCC(=O)Nc1cccc(C(F)(F)F)c1 | 86% | 73% | 0%
4 | Cl.O=C(Nc1ccc(C(=O)OCC2CCCN3CCCCC23)cc1)c1ccc(Cl)c(Cl)c1 (stereo not given) | 99% | 37% | 20%
5 | CN1CCC(NCc2cccc(-c3ccc(S(=O)(=O)NCc4ccccc4)cc3)c2)CC1.O=C(O)C(F)(F)F | 100% | 93% | 61%
6 | CCN(CCNS(C)(=O)=O)c1ccc(N)c(C)c1.O.O=S(=O)(O)O | 91% | 11% | 0%
7 | COc1ccc2nccc([C@@H](O)CN3CCC(NCc4ccc5c(c4)OCCO5)CC3)c2c1.O=C(O)C(=O)O | 100% | 92% | 9%
8 | CCCN(Cc1ccc(OCC)cc1)Cc1cc(=O)c2cc(Cl)ccc2[nH]1 | 82% | 82% | 47%
9 | CCC(=O)Nc1ccc(Nc2nc(C)cc(N3CCCC3)n2)cc1 | 91% | 2% | 34%
10 | Cc1cc(N/N=C/c2cccc([N+](=O)[O-])c2)c2ccc(F)cc2n1 | 100% | 98% | 0%
11 | Cc1cc(N[C@@H](Cc2ccccc2)C(=O)NC2CCCC2)nc(NCCc2ccc(F)cc2)n1.O=C(O)C(F)(F)F | 100% | 61% | 21%
12 | CCOC(=O)c1c(C)n(-c2ccccc2)c2ccc(OC(=O)COc3ccc(Cl)cc3Cl)cc12 | 99% | 87% | 11%
13 | Cc1ccc(CNC(=O)[C@H](CCCN)Nc2cc(C)nc(Nc3ccccc3)n2)cc1.O=C(O)C(F)(F)F | 90% | 0% | 0%
14 | CCC(C)(C)NC(=O)C(c1cccc(OC)c1)N(C(=O)CNC(=O)c1cccs1)c1ccc2c(c1)OCCO2 (stereo not given) | 100% | 76% | 0%
15 | N=C(Nc1nc(-c2ccccn2)cc2ccccc12)c1cccc(Cl)c1 | 100% | 99% | 54%
16 | CN1CCN(c2ccnc3ccc(NC(=O)Nc4cccc5c(-c6ccncc6)cccc45)cc23)CC1 | 100% | 100% | 7%
17 | COc1cc(C2Nc3ccc4ccccc4c3C3=C2C(=O)CC(C)(C)C3)ccc1Oc1ccc([N+](=O)[O-])cc1C#N (stereo not given) | 99% | 94% | 8%
18 | COc1ccccc1Cn1ccnc1SCC(=O)Nc1cc(C(F)(F)F)ccc1Cl | 96% | 97% | 12%
19 | Cc1c(NCCCNCc2cc(Cl)cc(Cl)c2Cl)[nH]c2ccccc2c1=O.Cl | 100% | 86% | 35%
20 | CN1CCN(c2ccnc3ccc(NC(=O)Nc4c(Cl)cccc4Cl)cc23)CC1 | 96% | 12% | 11%

Row | SMILES | Inhibition (Plasmodium falciparum [1]) | Inhibition (Plasmodium falciparum [2]) | Inhibition (HepG2)
21 | COc1c(C2CCN(CCCCNC(=O)c3cc(-c4ccc(Cl)cc4)[nH]c3C)CC2)ccc2c1CCCC2 | 100% | 91% | 53%
22 | O=C(Nc1ccc(Cl)cc1)Nc1cccc(-c2ccc(-c3nc4cc(F)ccc4[nH]3)cc2)c1 | 100% | 99% | 73%
23 | Cl.N#Cc1ccc2c(c1)CN(CC[C@H]1CC[C@H](NC(=O)/C=C/c3c[nH]c4ccccc34)CC1)CC2 | 92% and 97% | 24% and 27% | 20% and 10%
24 | Cl.N#Cc1ccc2c(c1)CCN(CCC1CCC(NC(=O)c3cc4cccc([N+](=O)[O-])c4[nH]3)CC1)C2 (stereo not given) | 100% | 28% | 0%
25 | CCc1c(C)nc2nc(Cc3cccc(F)c3)nn2c1N1CCN(c2ccccn2)CC1 | 100% | 98% | 0%
26 | COc1ccc2c(N/N=C/c3cccc([N+](=O)[O-])c3)cc(C)nc2c1 | 100% | 97% | 18%
27 | Cc1ccc(C(=O)Nc2ccc(-c3nc4ccccc4[nH]3)cc2)cc1S(=O)(=O)N1CCOCC1 | 90% | 16% | 56%
28 | CC1=C(C(=O)Nc2cc3cn[nH]c3cc2F)C(c2cccc(O)c2F)CC(=O)N1 (stereo not given) | 97% | 98% | 1%
29 | COc1ccc2nccc([C@@H](O)CN3CCC(NC(=O)/C=C/c4c[nH]c5c(C)cccc45)CC3)c2c1 | 100% | 88% | 23%
30 | O=c1[nH]c2c(cc1CNC1CCCCC1)c(-c1cccc(F)c1)nn2-c1ccccc1 | 95% | 89% | 6%
31 | CCCC(CNCc1cccc(I)c1)CNc1cc(=O)c2ccccc2[nH]1 (stereo not given) | 100% | 96% | 0%
32 | COc1ccc(N2CCN(CCCNC(=O)c3ccc(NC(=O)c4cc(Cl)cc(Cl)c4)cc3)CC2)c(OC)c1 | 100% | 79% | 21%
33 | CCOc1ccc(C(C)NC(=O)c2ccc(OC)c(Br)c2)cc1OCC (stereo not given) | 100% | 100% | 9%
34 | CCOC(=O)C(C#N)NC(=O)C=Cc1ccccc1 (stereo not given) | 96% | 9% | 0%
35 | O=C(/C=C/c1ccc(Cl)c(Cl)c1)NCCCCCN1CCC(CCNC(=O)/C=C/c2ccccc2F)CC1 | 94% | 1% | 47%
36 | CN1CCCc2ccc(NC(=O)c3ccc(-c4cc(C(F)(F)F)nn4C)s3)cc2C1.O=C(O)C(F)(F)F | 88% | 34% | 16%
37 | O=C(/C=C/c1ccc(Cl)c(Cl)c1)NCCCCCN1CCC(NC(=O)Nc2cccc(Cl)c2Cl)CC1 | 100% | 35% | 99%
38 | Cl.N=C(N)NN=Cc1c2ccc(Cl)cc2c(Cl)c2ccc(Cl)cc12 | 100% | 90% | 28%
39 | COc1cc2c(cc1OCCN1CCC(N)CC1)N(C(=O)/C=C/c1ccccc1Cl)CC2.Cl | 91% | 18% | 19%
40 | NC1CCCN(Cc2cccc(-c3ccc(-c4nc5cc(C(F)(F)F)ccc5[nH]4)cc3)c2)C1.O=C(O)C(F)(F)F (stereo not given) | 99% | 96% | 47%

Row | SMILES | Inhibition (Plasmodium falciparum [1]) | Inhibition (Plasmodium falciparum [2]) | Inhibition (HepG2)
41 | COc1ccccc1Nc1nc(NC2CCN(C)CC2)cc(-c2cccc(C(F)(F)F)c2)n1.O=C(O)C(F)(F)F | 95% | 71% | 100%
42 | c1cncc(Oc2ccc(Nc3ccnc4cc(-c5cccc(CN6CCCCC6)c5)ccc34)cc2)c1 | 100% | 100% | 33%
43 | Cc1ccc(S(=O)(=O)N2CCN(C(=O)c3cc(-c4ccccc4)n[nH]3)CC2)cc1 | 91% | 88% | 0%
44 | Cn1ncc2ccc(Nc3nccc(-c4ccc5c(c4)c(N)nn5C)n3)cc21 | 99% | 96% | 48%
45 | COc1ccc(N2CCN(C(CNC(=O)C3CCCCC3)c3ccc4c(c3)OCO4)CC2)cc1 (stereo not given) | 92% | 83% | 1%
46 | Cc1cc(C2CCN(CCCCNC(=O)c3ccc(NC(=O)c4ccc(Cl)cc4)cc3)CC2)c(C)cc1OCc1cccnc1 | 100% | 90% | 39%
47 | CCN(CC)c1ccc2nc(N)nc(N)c2c1Cl.Cl | 92% | 1% | 62%
48 | COc1cc2c(c(OC)c1[N+](=O)[O-])C=CC1(O2)N(C)c2ccc([N+](=O)[O-])cc2C1(C)C (stereo not given) | 92% | 89% | 0%
49 | CC(C)c1ccc(C=CC(=O)N2CCC(CCN3CCC(c4c[nH]c5ccccc45)CC3)CC2)cc1 | 93% | 11% | 85%
50 | COc1ccc2ncc(F)c(CCN3CC(O)C(CNCc4ccccc4)C3)c2n1.Cl (stereo not given) | 89% | 22% | 19%
51 | O=C(NC1CCN(CCCc2ccccc2)CC1)c1ccc(-c2cccc(C(F)(F)F)c2)s1.O=C(O)C(F)(F)F | 95% | 47% | 93%
52 | Br.N=C1N=C(N)NC2(CCCCC2)N1OCC1CCCCC1 | 96% | 49% | 70%
53 | O=C(Nc1ccc2c(c1)CCN2C1CCN(Cc2csc3ccccc23)C1)c1ccco1 (stereo not given) | 95% | 95% | 0%
54 | Cc1nc(C)c(C2CCC(c3ccc(Cl)cc3)CC2)c(O)c1Cl (stereo not given) | 98% | 97% | 37%
55 | Cc1cc(CN2CC[C@H](NC(=O)c3ccc(Cl)c(Cl)c3)C2)ccc1OC1CCN(Cc2ccccc2)CC1.O=C(O)C(F)(F)F | 98% | 29% | 59%
56 | O=C(NC1CCN(c2ccc(F)cc2[N+](=O)[O-])CC1)c1cccs1 | 90% | 91% | 0%
57 | Cl.c1ccc(Cn2nnnc2-c2cccc(Nc3ccnc4cc(-c5nccs5)ccc34)c2)cc1 | 87% | 46% | 51%
58 | CCCCCCCN1CC[C@@H](CCCc2ccnc3ccc(OCCN4CCNCC4)cc23)[C@@H](CC)C1.Cl | 100% | 98% | 82%
59 | Cc1cccc(N2CCN(C3CCC(NC(=O)c4cc5ccccc5[nH]4)CC3)CC2)c1C (stereo not given) | 100% | 21% | 49%
60 | CC(C)(C)c1ccc(NC(=O)c2cccc(CN3CCCN(Cc4cccc(O)c4)CC3)c2)cc1.O=C(O)C(F)(F)F | 100% | 69% | 97%
